Screening results as filed in PubChem BioAssay.
Hits are enriched below; roughly 0.9% of the tested compounds scored in any of these assays.
SRC2 TRFRET art – TR-FRET signal artefacts, primary screen, artefact control for PPARgamma SRC-2 agonist project, biochemical | TR-FRET artefact counter-screen; hits give high values | TR-FRET ratio at 8 µM | 200,000 tested, 0.4% active; in the data active = TR-FRET ratio above about 2000
PPARg SRC-1 ag – PPARgamma agonists recruiting SRC-1 coactivator, primary screen, biochemical; 200,000 tested, 0.41% active; PPARgamma-SRC-1 coactivator recruitment biochemical assay; activation, % at 8 µM; in the data active = activation above about 19%;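 note: 0% = DMSO and 100% = reference agonist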
Target sequence (P37231 whole entry, looked up): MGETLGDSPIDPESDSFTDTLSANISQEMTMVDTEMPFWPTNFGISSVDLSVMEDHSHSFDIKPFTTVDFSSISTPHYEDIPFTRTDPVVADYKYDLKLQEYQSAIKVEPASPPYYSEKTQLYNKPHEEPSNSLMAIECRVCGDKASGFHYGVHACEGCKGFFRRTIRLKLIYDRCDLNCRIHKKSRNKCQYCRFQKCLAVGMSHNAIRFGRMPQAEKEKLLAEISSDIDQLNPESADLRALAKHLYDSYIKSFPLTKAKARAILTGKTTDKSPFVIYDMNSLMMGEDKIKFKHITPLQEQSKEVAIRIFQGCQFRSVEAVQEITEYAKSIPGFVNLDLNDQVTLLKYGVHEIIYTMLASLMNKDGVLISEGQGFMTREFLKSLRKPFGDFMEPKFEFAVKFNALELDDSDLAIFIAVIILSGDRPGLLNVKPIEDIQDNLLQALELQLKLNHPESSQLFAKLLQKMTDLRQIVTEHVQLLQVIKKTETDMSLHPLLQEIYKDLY
SRC1 TRFRET art – TR-FRET detection interference compounds, primary screen, artefact control for PPARgamma SRC-1 recruitment agonists, biochemical, TR-FRET emission ratio; TR-FRET detection artefact counter-screen; hits give high values; 99,000 tested, 0.34% active; TR-FRET ratio at 8 µM; in the data active = TR-FRET ratio above about 2300
PPARg SRC-2 ag – agonists of PPARg-SRC-2 recruitment, primary screen, biochemical, HTS. Peroxisome proliferator-activated receptor gamma (Homo sapiens), P37231. PPARgamma LBD-SRC-2 recruitment. activation, % at 8 µM. 200,000 tested, 0.34% active;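 note: 0% = vehicle and 100% = reference agonist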
SRC3 TRFRET art – TR-FRET detection interference compounds, artefact control for PPARgamma SRC-3 recruitment agonists, biochemical, TR-FRET ratio; TR-FRET artefact counter-screen, PPARgamma/SRC-3 format; hits give high values; TR-FRET ratio at 8 µM; 99,000 tested, 0.39% active; AID 1048, 2008; in the data active = TR-FRET ratio above about 2000
PPARg SRC-3 ag – PPARgamma agonists recruiting SRC-3 coactivator, primary screen, biochemical; Peroxisome proliferator-activated receptor gamma (Homo sapiens), P37231; biochemical PPARgamma/SRC-3 coactivator recruitment assay; activation, % at 8 µM; 200,000 tested, 0.26% active; AID 731, 2007; in the data active = activation above about 23%;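 note: 0% = DMSO and 100% = reference agonist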
PPARg SRC2 ag – agonists of PPARgamma SRC-2 coactivator recruitment, confirmation, biochemical, HTS | 790 tested, 52% active | shares compounds with PPARg SRC-3 ag | AID 1297, 2008 | biochemical SRC-2 recruitment by PPARgamma | activation, % at 8 µM;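 note: 0% = vehicle alone and 100% = reference agonist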
PPARg SRC1 ag – PPARgamma agonists recruiting SRC-1 coactivator, confirmation, biochemical | 790 tested, 43% active | shares compounds with PPARg SRC-3 ag | activation, % at 8 µM | PPARgamma–SRC-1 coactivator recruitment biochemical assay; in the data active = activation above about 20%;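 note: 0% = vehicle wells and 100% = reference agonist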
PPARg SRC3 conf – PPARgamma-driven SRC-3 coactivator recruitment agonists, confirmation, biochemical; shares compounds with PPARg SRC-3 ag; biochemical PPARgamma-SRC-3 coactivator recruitment, agonist mode; activation, % at 8 µM; 790 tested, 29% active; AID 1301, 2008; in the data active = activation above about 24%;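 note: 0% = vehicle wells and 100% = reference agonist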
Starred values were filed as active, the others as inactive. Cut-off read from the data, not from the text of the source, unless noted: active = activation above about 22%; inactive = the rest.

`CCC(CC)c1nnc(NC(=O)Cc2ccccc2[N+](=O)[O-])s1` gave SRC2 TRFRET art 1515, PPARg SRC-1 ag 9, SRC1 TRFRET art 2191, PPARg SRC-2 ag 5, SRC3 TRFRET art 1797 and PPARg SRC-3 ag 8.
`N#Cc1c(-c2ccccc2)nc(SCC(=O)Nc2ccccc2)[nH]c1=O` gave SRC2 TRFRET art 1703, PPARg SRC-1 ag 17, SRC1 TRFRET art 2166, PPARg SRC-2 ag 6, SRC3 TRFRET art 1873 and PPARg SRC-3 ag 5.
`O=C(O)c1cccc(N=NN2CCOCC2)c1` gave SRC2 TRFRET art 1442, PPARg SRC-1 ag 3, SRC1 TRFRET art 1854, PPARg SRC-2 ag 3, SRC3 TRFRET art 1579 and PPARg SRC-3 ag 9.
`CCOc1ccc(N2C(=O)CN(CC(=O)OC)C2=S)cc1` gave SRC2 TRFRET art 1626, PPARg SRC-1 ag -1, SRC1 TRFRET art 1887, PPARg SRC-2 ag 7, SRC3 TRFRET art 1723 and PPARg SRC-3 ag 6.
O=C1c2cccc(OCC(=O)N3CCCc4ccccc43)c2CCN1Cc1ccc(Br)cc1 was read as SRC2 TRFRET art 1367, PPARg SRC-1 ag 1, SRC1 TRFRET art 1638, PPARg SRC-2 ag -7, SRC3 TRFRET art 1560 and PPARg SRC-3 ag -6.
Screening Cc1cccc(S(=O)(=O)C(C#N)c2nc3ccccc3nc2N2CCCC2)c1 (stereo unspecified) returned SRC2 TRFRET art 1588, PPARg SRC-1 ag 19*, PPARg SRC-2 ag 11, PPARg SRC-3 ag 14, PPARg SRC2 ag 8, PPARg SRC1 ag 11 and PPARg SRC3 conf 6.
For O=C(CCCCCn1c(=S)[nH]c2cc3c(cc2c1=O)OCO3)N1CCN(Cc2ccccc2)CC1 the results were SRC2 TRFRET art 1588, PPARg SRC-1 ag 5, PPARg SRC-2 ag 12 and PPARg SRC-3 ag 11.
Screening COc1ccccc1NS(=O)(=O)c1cccc(NC(=O)c2sc3ccccc3c2Cl)c1 returned SRC2 TRFRET art 2161*, PPARg SRC-1 ag 22*, SRC1 TRFRET art 2434*, PPARg SRC-2 ag 17, SRC3 TRFRET art 2458*, PPARg SRC-3 ag 8, PPARg SRC2 ag 13, PPARg SRC1 ag 10 and PPARg SRC3 conf 4.
`Cn1c(=O)c(Oc2cc(Cl)cc(Cl)c2)nc2ccccc21` gave SRC2 TRFRET art 1628, PPARg SRC-1 ag 29*, PPARg SRC-2 ag 4 and PPARg SRC-3 ag -4.
CCCC(=O)N1N=C(c2ccccc2)CC1c1cn(C)c2ccccc12 (stereo unspecified) was read as SRC2 TRFRET art 1652, PPARg SRC-1 ag 0, SRC1 TRFRET art 1917, PPARg SRC-2 ag 3, SRC3 TRFRET art 1691 and PPARg SRC-3 ag 5.
Screening CC(C)c1nnc(N2C(=O)C(O)=C(C(=O)c3cccs3)C2c2ccccc2)s1 (stereo unspecified) returned SRC2 TRFRET art 2400*, PPARg SRC-1 ag 38*, SRC1 TRFRET art 2598*, PPARg SRC-2 ag 31*, SRC3 TRFRET art 2283*, PPARg SRC-3 ag 21, PPARg SRC2 ag 13, PPARg SRC1 ag 9 and PPARg SRC3 conf 8.
`COc1ccc(NC2=NC(=S)N(c3ccccc3C)C23CCCCC3)cc1` gave SRC2 TRFRET art 1465, PPARg SRC-1 ag 1, PPARg SRC-2 ag 2 and PPARg SRC-3 ag 6.
CC1CC(C(F)(F)F)n2nc(C(=O)O)cc2N1 (stereo unspecified) was read as SRC2 TRFRET art 1390, PPARg SRC-1 ag -5, PPARg SRC-2 ag 0 and PPARg SRC-3 ag -15.
For O=C(CSc1ncnc2c1oc1ccccc12)N1CCCc2ccccc21 the results were SRC2 TRFRET art 1981*, PPARg SRC-1 ag 16, PPARg SRC-2 ag 40*, PPARg SRC-3 ag 39*, PPARg SRC2 ag 31*, PPARg SRC1 ag 24* and PPARg SRC3 conf 19.
For Cc1occc1C(=O)N/N=C/c1c[nH]c2ccccc12 the results were SRC2 TRFRET art 1606, PPARg SRC-1 ag 19*, PPARg SRC-2 ag 2, PPARg SRC-3 ag 10, PPARg SRC2 ag 3, PPARg SRC1 ag 1 and PPARg SRC3 conf 2.
`Cc1cc2nnc(SCC(=O)Nc3cc(S(=O)(=O)N4CCOCC4)ccc3Cl)n2c2ccccc12` gave SRC2 TRFRET art 1718, PPARg SRC-1 ag 4, SRC1 TRFRET art 1864, PPARg SRC-2 ag 5, SRC3 TRFRET art 2297* and PPARg SRC-3 ag 3.
Oc1ccc(CCC2CCCCN2Cc2nc(C3CC3)no2)cc1 (stereo unspecified) was read as SRC2 TRFRET art 1602, PPARg SRC-1 ag 5, SRC1 TRFRET art 1890, PPARg SRC-2 ag 7, SRC3 TRFRET art 1431 and PPARg SRC-3 ag 2.
CN(C)c1ccc(NC(=O)Oc2ccccc2)cc1 was read as SRC2 TRFRET art 2246*, PPARg SRC-1 ag 15, PPARg SRC-2 ag 58*, PPARg SRC-3 ag 91*, PPARg SRC2 ag 7, PPARg SRC1 ag 3 and PPARg SRC3 conf 5.
Screening COCCNC(=S)N1CCN(S(C)(=O)=O)CC1 returned SRC2 TRFRET art 1744, PPARg SRC-1 ag 2, SRC1 TRFRET art 1676, PPARg SRC-2 ag 9, SRC3 TRFRET art 1789 and PPARg SRC-3 ag 9.
CCCCN(CC)C(=O)CSc1cc(=O)n(C)c2ccccc12 was read as SRC2 TRFRET art 2446*, PPARg SRC-1 ag 55*, PPARg SRC-2 ag 51*, PPARg SRC-3 ag 74*, PPARg SRC2 ag 32*, PPARg SRC1 ag 20* and PPARg SRC3 conf 21.
COc1ccc(OCC(=O)Nc2cc(-c3nn4c(C)nnc4s3)ccc2C)cc1 was read as SRC2 TRFRET art 1633, PPARg SRC-1 ag 28*, PPARg SRC-2 ag -3, PPARg SRC-3 ag 24, PPARg SRC2 ag 21, PPARg SRC1 ag 17 and PPARg SRC3 conf 13.
